Laboratory results as given in PubChem BioAssay (EPA / NIEHS).
Calls of active or inactive are those of the source. How the source made its calls: active means hit-call score of the fitted dose curve at least 0.9, where 1 is the maximum; inactive means score below 0.9.

read-out: Glutamate-cysteine ligase catalytic (GCLC), GCLC (gene 2729); test: LTEA_HepaRG_GCLC: Life Technologies and Expression Analysis (LTEA) Assay for Glutamate-cysteine ligase catalytic (GCLC) using HepaRG (AID 2283498); conditions: mRNA level, 48 h; actives raise or lower the signal
Procedure, shortened: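 Oxidative-stress marker GCLC is measured as mRNA change in human HepaRG liver cells after 48 h chemical treatment in 0.5% DMSO, eight concentrations from 100 uM. Activity is fitted bidirectionally against vehicle.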

Question: With `CCCCN(CCCC)CCCC` as the compound, how does the outcome read?
Answer: Its outcome is “inactive”.

Question: How did the outcome turn out when `CCOC(=O)C(C)(C)Oc1ccc(Cl)cc1` was run?
Answer: The outcome was “inactive”.

Question: For `CCOc1ccc2c(c1)C(C)=CC(C)(C)N2`, which outcome is on record?
Answer: Its outcome is “inactive”.

Question: For `Cc1cccc([N+](=O)[O-])c1C`, which outcome is on record?
Answer: The outcome was “inactive”.

Question: With `O=c1[nH]cc(F)c(=O)[nH]1` as the compound, how does the outcome read?
Answer: Its outcome is “inactive”.

Question: With `Nc1ccc(S(=O)(=O)c2ccc(N)cc2)cc1` as the compound, how does the outcome read?
Answer: Its outcome is “inactive”.

Question: With `C=CCOC(=O)c1ccccc1C(=O)OCC=C` as the compound, how does the outcome read?
Answer: The outcome was “inactive”.

Question: For `CCCCCCC(=O)OCC`, which outcome is on record?
Answer: The outcome was “inactive”.

Question: Which outcome does the source give for `CCNc1cccc(C)c1` here?
Answer: Its outcome is “inactive”.

Question: Which outcome does the source give for `C[C@]12C=CC(=O)C=C1CC[C@@H]1[C@@H]2C(=O)C[C@@]2(C)[C@H]1CC[C@]2(O)C(=O)CO` here?
Answer: The outcome was “inactive”.

Question: For `O=C(OCCCCCOC(=O)c1ccccc1)c1ccccc1`, which AC50 is on record?
Answer: Its AC50 is 0.543 µM (active).

Question: Which outcome does the source give for `COC(=O)c1ccc(O)cc1` here?
Answer: Its outcome is “inactive”.

Question: For `NC(=O)Cn1c(=O)cc(CCN2CCN(c3nccc4sccc34)CC2)c2ccc(F)cc21`, which outcome is on record?
Answer: The outcome was “inactive”.

read-out: growth arrest and DNA damage 45 (GADD45G), GADD45G (gene 10912); test: LTEA_HepaRG_GADD45G: Life Technologies and Expression Analysis (LTEA) Assay for growth arrest and DNA damage 45 (GADD45G) using HepaRG (AID 2283499); conditions: mRNA level, 48 h; actives raise or lower the signal
Procedure, shortened: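 Human hepatic HepaRG line treated 48 h with chemicals (eight concentrations, half-log steps from 100 uM); transcript induction or repression of GADD45G scored by qRT-PCR versus DMSO vehicle.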

Question: Which outcome does the source give for `CCOC(=O)CCC(=O)OCC` here?
Answer: Its outcome is “inactive”.

Question: For `CCc1c(C(=O)NN2CCCCC2)nn(-c2ccc(Cl)cc2Cl)c1-c1ccc(Br)cc1`, which AC50 is on record?
Answer: The AC50 was 41.6 µM (active).

Question: `Nc1nc(N)c2nc(CNc3ccc(C(=O)N[C@@H](CCC(=O)O)C(=O)O)cc3)cnc2n1` was tested. Which outcome did it give?
Answer: The outcome was “inactive”.

Question: Which outcome does the source give for `CCCCCCCCCCO` here?
Answer: Its outcome is “inactive”.

Question: For `CCCCN(CCCC)CCCC`, which outcome is on record?
Answer: The outcome was “inactive”.

Question: With `Oc1ccc2ccccc2c1N=Nc1ccccc1` as the compound, how does the AC50 read?
Answer: Its AC50 is 12.6 µM (active).

Question: For `CCOC(=O)C(C)(C)Oc1ccc(Cl)cc1`, which outcome is on record?
Answer: Its outcome is “inactive”.

Question: How did the outcome turn out when `CCCc1cc(=O)[nH]c(=S)[nH]1` was run?
Answer: The outcome was “inactive”.

Question: `CC1(C)CC(N=C=O)CC(C)(CN=C=O)C1` (stereo not given) was tested. Which outcome did it give?
Answer: Its outcome is “inactive”.

Question: For `CCOc1ccc2c(c1)C(C)=CC(C)(C)N2`, which outcome is on record?
Answer: Its outcome is “inactive”.

Question: For `Cc1cccc([N+](=O)[O-])c1C`, which outcome is on record?
Answer: The outcome was “inactive”.

Question: With `O=c1[nH]cc(F)c(=O)[nH]1` as the compound, how does the outcome read?
Answer: Its outcome is “inactive”.

Question: Which outcome does the source give for `Cc1cc(=O)[nH]c(=S)[nH]1` here?
Answer: Its outcome is “inactive”.

Question: How did the outcome turn out when `Nc1ccc(S(=O)(=O)c2ccc(N)cc2)cc1` was run?
Answer: The outcome was “inactive”.

Question: `C=CCOC(=O)c1ccccc1C(=O)OCC=C` was tested. Which outcome did it give?
Answer: Its outcome is “inactive”.

Question: Which outcome does the source give for `C=CCc1ccc(O)c(OC)c1` here?
Answer: The outcome was “inactive”.

Question: `CCCCCCC(=O)OCC` was tested. Which outcome did it give?
Answer: Its outcome is “inactive”.

Question: How did the outcome turn out when `CCNc1cccc(C)c1` was run?
Answer: The outcome was “inactive”.

Question: With `O=c1c(O)c(-c2ccc(O)c(O)c2)oc2cc(O)cc(O)c12` as the compound, how does the outcome read?
Answer: The outcome was “inactive”.

Question: For `COc1ccc2c(c1)c(CC(=O)O)c(C)n2C(=O)c1ccc(Cl)cc1`, which outcome is on record?
Answer: The outcome was “inactive”.

Question: For `COc1ccc(S(=O)(=O)N2C(=O)[C@@](c3ccccc3OC)(N3C[C@H](O)C[C@H]3C(=O)N(C)C)c3cc(Cl)ccc32)c(OC)c1`, which AC50 is on record?
Answer: Its AC50 is 16.5 µM (active).

Question: With `CCCCCCCCCCCC(=O)OC` as the compound, how does the outcome read?
Answer: Its outcome is “inactive”.

Question: How did the outcome turn out when `Cc1ccc(C(C)C)c(O)c1` was run?
Answer: The outcome was “inactive”.

Question: For `CCCCCCOCCO`, which outcome is on record?
Answer: Its outcome is “inactive”.

Question: With `O=C(OCCCCCOC(=O)c1ccccc1)c1ccccc1` as the compound, how does the outcome read?
Answer: Its outcome is “inactive”.

Question: `CNCc1cc(F)ccc1Oc1ccc(Cl)c(Cl)c1` was tested. Which outcome did it give?
Answer: The outcome was “inactive”.

Question: For `COC(=O)c1ccc(O)cc1`, which outcome is on record?
Answer: Its outcome is “inactive”.

Question: For `NC(=O)Cn1c(=O)cc(CCN2CCN(c3nccc4sccc34)CC2)c2ccc(F)cc21`, which AC50 is on record?
Answer: Its AC50 is 83.8 µM (active).

read-out: Glutamate-cysteine ligase regulatory (GCLM), GCLM (gene 2730); test: LTEA_HepaRG_GCLM: Life Technologies and Expression Analysis (LTEA) Assay for Glutamate-cysteine ligase regulatory (GCLM) using HepaRG (AID 2283500); conditions: mRNA level, 48 h; actives raise or lower the signal
Procedure, shortened: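 Endpoint is GCLM transcript level by qRT-PCR, normalized to three housekeeping genes, after 48 h chemical exposure of human HepaRG cells (0.5% DMSO vehicle, top 100 uM, half-log dilutions). Fitting was bidirectional relative to DMSO.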

Question: Which outcome does the source give for `CCOC(=O)CCC(=O)OCC` here?
Answer: Its outcome is “inactive”.

Question: With `CCc1c(C(=O)NN2CCCCC2)nn(-c2ccc(Cl)cc2Cl)c1-c1ccc(Br)cc1` as the compound, how does the AC50 read?
Answer: Its AC50 is 50 µM (active).

Question: `Nc1nc(N)c2nc(CNc3ccc(C(=O)N[C@@H](CCC(=O)O)C(=O)O)cc3)cnc2n1` was tested. Which outcome did it give?
Answer: Its outcome is “inactive”.

Question: For `CCCCCCCCCCO`, which outcome is on record?
Answer: The outcome was “inactive”.

Question: Which outcome does the source give for `CCCCN(CCCC)CCCC` here?
Answer: Its outcome is “inactive”.

Question: With `Oc1ccc2ccccc2c1N=Nc1ccccc1` as the compound, how does the AC50 read?
Answer: Its AC50 is 24.6 µM (active).

Question: `CCOC(=O)C(C)(C)Oc1ccc(Cl)cc1` was tested. Which outcome did it give?
Answer: Its outcome is “inactive”.

Question: With `CCCc1cc(=O)[nH]c(=S)[nH]1` as the compound, how does the outcome read?
Answer: Its outcome is “inactive”.

Question: Which outcome does the source give for `CC1(C)CC(N=C=O)CC(C)(CN=C=O)C1` (stereo not given) here?
Answer: The outcome was “inactive”.

Question: `CCOc1ccc2c(c1)C(C)=CC(C)(C)N2` was tested. Which outcome did it give?
Answer: The outcome was “inactive”.

Question: With `Cc1cccc([N+](=O)[O-])c1C` as the compound, how does the outcome read?
Answer: Its outcome is “inactive”.

Question: Which outcome does the source give for `O=c1[nH]cc(F)c(=O)[nH]1` here?
Answer: Its outcome is “inactive”.

Question: How did the outcome turn out when `Cc1cc(=O)[nH]c(=S)[nH]1` was run?
Answer: The outcome was “inactive”.

Question: With `Nc1ccc(S(=O)(=O)c2ccc(N)cc2)cc1` as the compound, how does the outcome read?
Answer: Its outcome is “inactive”.

Question: `C=CCOC(=O)c1ccccc1C(=O)OCC=C` was tested. Which outcome did it give?
Answer: The outcome was “inactive”.

Question: How did the outcome turn out when `C=CCc1ccc(O)c(OC)c1` was run?
Answer: The outcome was “inactive”.

Question: How did the outcome turn out when `CCCCCCC(=O)OCC` was run?
Answer: The outcome was “inactive”.

Question: How did the outcome turn out when `CCNc1cccc(C)c1` was run?
Answer: Its outcome is “inactive”.

Question: For `C[C@]12C=CC(=O)C=C1CC[C@@H]1[C@@H]2C(=O)C[C@@]2(C)[C@H]1CC[C@]2(O)C(=O)CO`, which outcome is on record?
Answer: The outcome was “inactive”.

Question: How did the outcome turn out when `O=c1c(O)c(-c2ccc(O)c(O)c2)oc2cc(O)cc(O)c12` was run?
Answer: The outcome was “inactive”.

Question: With `COc1ccc2c(c1)c(CC(=O)O)c(C)n2C(=O)c1ccc(Cl)cc1` as the compound, how does the outcome read?
Answer: The outcome was “inactive”.

Question: `COc1ccc(S(=O)(=O)N2C(=O)[C@@](c3ccccc3OC)(N3C[C@H](O)C[C@H]3C(=O)N(C)C)c3cc(Cl)ccc32)c(OC)c1` was tested. Which AC50 did it give?
Answer: Its AC50 is 78.6 µM (active).

Question: `CCCCCCCCCCCC(=O)OC` was tested. Which outcome did it give?
Answer: The outcome was “inactive”.

Question: For `Cc1ccc(C(C)C)c(O)c1`, which outcome is on record?
Answer: Its outcome is “inactive”.

Question: Which outcome does the source give for `CCCCCCOCCO` here?
Answer: Its outcome is “inactive”.

Question: How did the AC50 turn out when `O=C(OCCCCCOC(=O)c1ccccc1)c1ccccc1` was run?
Answer: The AC50 was 1.57 µM (active).

Question: Which outcome does the source give for `CNCc1cc(F)ccc1Oc1ccc(Cl)c(Cl)c1` here?
Answer: The outcome was “inactive”.

Question: `COC(=O)c1ccc(O)cc1` was tested. Which outcome did it give?
Answer: Its outcome is “inactive”.

Question: For `NC(=O)Cn1c(=O)cc(CCN2CCN(c3nccc4sccc34)CC2)c2ccc(F)cc21`, which outcome is on record?
Answer: The outcome was “inactive”.
